This is an account of results in PubChem BioAssay (Tox21).

Experiment [1] in a line: qHTS assay to identify small molecule antagonists of the estrogen related receptor (ERR) signaling pathway from Tox21 library - cell viability counter screen (AID 1224834). Further: nearly all actives have a fitted effect of over 30% in size. A digest of the protocol:
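ERR cells, 2,000/well; 6 h settle at 37 C/5% CO2; pin-tool compound transfer in DMSO; 17.5 h at 37 C; CellTiter-Fluor, 30 min; fluorescence intensity.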
A general note: In qHTS, concentration-response curves come from the screen itself.

In experiment [2] the target is Luciferin 4-monooxygenase (Photinus pyralis) (UniProt P08659). Nature of the experiment: qHTS assay to identify small molecule inhibitors of firefly luciferase (AID 1224835). Further: nearly all actives have a fitted effect of over 25% in size. Further: potency means the concentration at half of the fitted maximal effect. The method in brief: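 Inhibition of purified Photinus luciferase is measured by luminescence. Substrate levels (D-luciferin, ATP) sit at their KM values. Each compound is tested in a concentration series.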
Sequence of Luciferin 4-monooxygenase (Photinus pyralis) (P08659 whole entry, looked up): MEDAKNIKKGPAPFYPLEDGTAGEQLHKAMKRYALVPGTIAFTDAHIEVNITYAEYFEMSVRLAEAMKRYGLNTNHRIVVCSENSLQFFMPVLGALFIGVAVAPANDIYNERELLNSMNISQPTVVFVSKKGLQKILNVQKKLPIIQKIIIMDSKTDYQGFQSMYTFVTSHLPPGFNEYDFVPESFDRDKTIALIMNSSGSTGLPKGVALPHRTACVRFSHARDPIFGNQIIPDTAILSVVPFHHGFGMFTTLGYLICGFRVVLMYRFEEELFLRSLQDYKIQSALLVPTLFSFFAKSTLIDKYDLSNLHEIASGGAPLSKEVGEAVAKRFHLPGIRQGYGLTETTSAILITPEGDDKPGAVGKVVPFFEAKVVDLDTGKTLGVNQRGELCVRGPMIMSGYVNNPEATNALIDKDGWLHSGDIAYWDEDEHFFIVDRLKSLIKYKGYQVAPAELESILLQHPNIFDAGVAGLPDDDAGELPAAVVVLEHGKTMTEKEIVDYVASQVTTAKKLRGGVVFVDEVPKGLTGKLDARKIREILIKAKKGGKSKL

The nature of experiment [3]: qHTS assay to identify small molecule agonists of the constitutive androstane receptor (CAR) signaling pathway - cell viability counter screen (AID 1224836). Further: nearly all actives have a fitted effect of over 45% in size. A digest of the protocol: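 Compound titrations (15 concentrations) went onto HepG2-CYP2B6-hCAR cells 4 h after seeding, alongside PK11195 at a final 0.75 uM; a 23 h, 37 C/5% CO2 incubation preceded CellTiter-Fluor viability measurement.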

Experiment [4] in a line: qHTS assay to identify small molecule antagonists of the constitutive androstane receptor (CAR) signaling pathway - cell viability counter screen (AID 1224837). Further: nearly all actives have a fitted effect of over 45% in size. A digest of the protocol: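 Viability was measured with CellTiter-Fluor in a HepG2 line carrying stably transfected hCAR and a CYP2B6-2.2kb construct. Cells were exposed for 23 hr at 37 C to 15 compound concentrations with 50 nM CITCO as agonist.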

Experiment [5] concerns the target Nuclear receptor subfamily 1 group I member 3 (Homo sapiens) (UniProt Q14994). Description: qHTS assay to identify small molecule antagonists of the constitutive androstane receptor (CAR) signaling pathway (AID 1224838).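 Further: HepG2 cells stably expressing hCAR with CYP2B6 luciferase reporter stimulated by CITCO; nearly all actives have a fitted effect of over 40% in size.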 The method in brief: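 Antagonist mode used CITCO at a final 50 nM to activate CAR in human hepatoma HepG2 cells carrying stable hCAR and a 2.2 kb CYP2B6 promoter-luciferase construct. Compounds were tested at 15 concentrations over 24 h, with luminescence as the end point.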

Experiment [6] shares this target. Nature of the experiment: qHTS assay to identify small molecule agonists of the constitutive androstane receptor (CAR) signaling pathway (AID 1224839). Further: nearly all actives have a fitted effect of over 15% in size. Further: potency means the concentration at half of the fitted maximal effect. A digest of the protocol: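 In this screen, CAR-driven CYP2B6 promoter activity is measured by luminescence in HepG2-CYP2B6-hCAR cells after 24 h with test compounds and 0.75 uM PK11195 (final concentration).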
Experiment [7] in a line: qHTS assay to identify small molecule antagonists of the estrogen related receptor signaling pathway with the pleiotropic PPARgamma coactivator (PGC) from Tox21 10K library - cell viability counter screen (AID 1224840; active means well fitted cell-killing curve with a large enough effect in the repeat runs, not every such curve was filed as active; further: nearly all actives have a fitted effect of over 40% in size). The method in brief:
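Multiplexed viability counter screen in the PGC/ERR cell line: cells treated with DMSO-dissolved compounds for 17.5 hours at 37 C, then viability measured as CellTiter-Fluor fluorescence.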

A short description of experiment [8]: qHTS assay to identify small molecule antagonists of the estrogen related receptor signaling pathway with the pleiotropic PPARgamma coactivator (PGC) from Tox21 10K library (AID 1224841; call rule not given here; further: actives are mostly falling curves and most rising ones were filed inactive; nearly all actives have a fitted effect of over 50% in size; further: potency means the concentration at half of the fitted maximal effect). A digest of the protocol: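 Steps: plate 2,000 PGC/ERR cells per well; incubate 6 h at 37 C with 5% CO2; transfer compounds from DMSO stocks by pin tool; incubate 18 h at 37 C; add One-Glo; measure luminescence 30 min later.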

Experiment [9] can be described thus: qHTS assay to identify small molecule agonists of the estrogen related receptor signaling pathway with the pleiotropic PPARgamma coactivator (PGC) from Tox21 10K library (AID 1224842). Further: nearly all actives have a fitted effect of over 15% in size. The method in brief: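 Luminescence from One-Glo (30 min, room temperature) measured after PGC/ERR cells had 18 h at 37 C with pinned compound (23 nL in DMSO). Cells had been seeded at 2,000 per well and pre-incubated 6 h.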

For experiment [10], the target named is Thyrotropin receptor (Homo sapiens) (UniProt P16473). Nature of the experiment: qHTS assay to identify small molecule agonists of the thyroid stimulating hormone receptor (TSHR) signaling pathway (AID 1224843; calls by dose curve; further: nearly all actives have a fitted effect of over 45% in size). A digest of the protocol:
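A cell-based cAMP HTRF format was run in TSHR-transfected HEK293 cells, 800 per well. Treatment: 30 min, room temperature. Detection: 1 h with labelled cAMP and anti-cAMP cryptate. Concentration-response over 15 points, three replicates.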

A short description of experiment [11]: qHTS assay to identify small molecule agonists of the hypoxia (HIF-1) signaling pathway - cell viability counter screen (AID 1224844; calls by dose curve; further: nearly all actives have a fitted effect of over 50% in size). A digest of the protocol: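 Cytotoxicity was measured in parallel with the HRE-driven beta-lactamase readout: after 17 hrs of compound exposure at 37C, HRE-bla ME-180 cells received CellTiter-Glo and luminescence was recorded 30 min later.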

Experiment [12] is described as follows: qHTS assay to identify small molecule agonists of H2AX (AID 1224845; active means well fitted activation curve with a large enough effect in the signal ratio in the repeat runs, not every such curve was filed as active; the % refers to the signal ratio). A digest of the protocol:
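Phospho-H2AX Ser139 measured by HTRF (ex 320 nm; em 665 and 620 nm) after 24 hr antibody incubation. Compounds, 15 concentrations, 0.76% DMSO, were applied to CHO-K1 cells for 3hr at 37C before lysis.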

Experiment [13] can be described thus: qHTS assay to identify small molecule agonists of the hypoxia (HIF-1) signaling pathway (AID 1224846; active means well fitted activation curve with a large enough effect in the signal ratio in the repeat runs, not every such curve was filed as active; the % refers to the signal ratio). The method in brief: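 Compounds from the Tox21 10K library, dissolved in DMSO, are tested for induction of a hypoxia response element–controlled beta-lactamase reporter in ME-180 cells. Exposure lasts 17 hrs at 37C after a 5 hr settling period, followed by CCF4-AM FRET substrate.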

Experiment [14] can be described thus: qHTS assay to identify small molecule agonists of H2AX - cell viability counter screen (AID 1224847; calls by dose curve; further: nearly all actives have a fitted effect of over 30% in size; further: potency means the concentration at half of the fitted maximal effect). The method in brief:
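Read-out: CellTiter-Glo luminescence, 30 min RT. Cells: wild-type CHO-K1, 1000/well, 10% FBS, plated overnight at 37C. Treatment: 15 concentrations, 3 hr, 37C, 0.76% DMSO.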

A short description of experiment [15]: qHTS assay to identify small molecule antagonists of the estrogen related receptor (ERR) signaling pathway from Tox21 library (AID 1224848). Further: nearly all actives have a fitted effect of over 50% in size. Further: potency means the concentration at half of the fitted maximal effect. The method in brief: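 ERR cell line, 2,000 cells/well. 6 h settle, then compound (DMSO) added; 18 h at 37 C; ONE-Glo luminescence after 30 min RT.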
Experiment [16] in a line: qHTS assay to identify small molecule agonists of the estrogen related receptor (ERR) signaling pathway from Tox21 library (AID 1224849; calls by dose curve; further: nearly all actives have a fitted effect of over 15% in size). The settings on record: ERR reporter cell line, ONE-Glo luciferase, 18 h; at 92.4 µM (top of the series) unless noted. A digest of the protocol: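 Cells carrying the ERR reporter were plated and allowed to settle for 6 h, exposed to library compounds for 18 h at 37 C, then lysed with ONE-Glo and luminescence measured.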

Experiment [17] is described as follows: qHTS RealTime-Glo MT Cell Viability Assay in HepG2 cells - 24 hour (AID 1224867). Further: nearly all actives have a fitted effect of over 50% in size. The method in brief:
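Compound treatment began 5 h after plating HepG2 cells (600/well) with NanoLuc luciferase and prosubstrate. Plates stayed at 37 C for 40 h; luminescence was captured at six time points, 0 h through 40 h.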

The nature of experiment [18]: qHTS RealTime-Glo MT Cell Viability Assay in HEK293 cells - 32 hour (AID 1224868). Further: nearly all actives have a fitted effect of over 50% in size. Further: potency means the concentration at half of the fitted maximal effect. A digest of the protocol: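 Quantitative high-throughput screen of the Tox21 10K library in HEK293: cells and RealTime-Glo reagents plated together, compound added at 5 h, luminescence monitored through 40 h at 37 C.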
Experiment [19] in a line: A CellTox Green Cytotoxicity Assay to monitor cytotoxicity in HEK293 cells - 0 hour (AID 1224869). Further: nearly all actives have a fitted effect of over 50% in size. A digest of the protocol: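 Cells (HEK293, 600/well) and dye reagent are dispensed together. After 5 h at 37 C, 23 nL compound is pinned in. Plates stay at 37 C for 40 h with fluorescence read at 0h, 8h, 16h, 24h, 32h and 40h.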
Experiment [20] is described as follows: qHTS assay to identify small molecule agonists of the estrogen related receptor signaling pathway with the pleiotropic PPARgamma coactivator (PGC) (AID 1224823). A digest of the protocol: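 Luminescence readout (One-Glo, 30 min RT) from PGC/ERR cell line treated 18 h at 37 C with pin-tool-delivered DMSO compound solutions; cells plated 6 h before dosing. Quantitative HTS format.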

Unmarked numbers belong to inactive results. Records with an inconclusive call do not appear. Calls of active or inactive are those of the source. Unless noted, the call rests on the fitted dose curve; in most records, active means well fitted curve in the direction sought with a large enough effect in the repeat runs; inconclusive means weak or mixed curves; inactive means no such curve, though single readings can be large; an effect the other way counts as inactive or inconclusive.
On the % scale 0 is the no-effect control and ±100 the full control effect.

Sequence of Thyrotropin receptor (Homo sapiens) (P16473 whole entry, looked up): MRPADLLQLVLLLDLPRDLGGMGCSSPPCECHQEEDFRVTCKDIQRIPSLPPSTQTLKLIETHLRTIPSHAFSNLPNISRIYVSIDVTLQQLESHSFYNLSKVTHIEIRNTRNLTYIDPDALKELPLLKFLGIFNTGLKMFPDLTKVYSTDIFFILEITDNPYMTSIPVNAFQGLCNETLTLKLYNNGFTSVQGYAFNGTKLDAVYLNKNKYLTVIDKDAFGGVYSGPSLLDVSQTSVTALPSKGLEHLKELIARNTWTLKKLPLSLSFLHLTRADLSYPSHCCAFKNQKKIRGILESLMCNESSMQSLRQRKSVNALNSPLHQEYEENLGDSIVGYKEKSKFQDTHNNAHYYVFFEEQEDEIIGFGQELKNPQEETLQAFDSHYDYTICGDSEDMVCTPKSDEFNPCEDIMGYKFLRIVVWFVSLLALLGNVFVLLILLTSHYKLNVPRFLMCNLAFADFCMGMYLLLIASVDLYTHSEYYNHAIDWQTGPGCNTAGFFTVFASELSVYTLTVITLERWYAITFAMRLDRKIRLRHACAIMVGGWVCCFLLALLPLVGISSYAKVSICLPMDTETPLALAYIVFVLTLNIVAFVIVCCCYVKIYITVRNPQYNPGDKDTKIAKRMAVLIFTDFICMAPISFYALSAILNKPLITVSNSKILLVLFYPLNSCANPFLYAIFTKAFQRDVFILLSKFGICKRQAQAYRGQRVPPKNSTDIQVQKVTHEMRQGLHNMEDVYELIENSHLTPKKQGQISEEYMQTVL
Sequence of Nuclear receptor subfamily 1 group I member 3 (Homo sapiens) (Q14994 whole entry, looked up): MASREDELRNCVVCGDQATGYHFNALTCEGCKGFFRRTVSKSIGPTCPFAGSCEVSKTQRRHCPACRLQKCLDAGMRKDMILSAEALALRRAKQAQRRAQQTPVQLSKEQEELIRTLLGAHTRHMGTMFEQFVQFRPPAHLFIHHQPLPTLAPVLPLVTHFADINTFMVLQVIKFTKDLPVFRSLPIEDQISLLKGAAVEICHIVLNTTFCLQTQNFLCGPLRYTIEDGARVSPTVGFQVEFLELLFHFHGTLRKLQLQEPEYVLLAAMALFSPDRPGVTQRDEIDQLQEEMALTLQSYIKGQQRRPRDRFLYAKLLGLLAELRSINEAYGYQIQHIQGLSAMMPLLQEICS

Turning to `CCCC1C(CC)=CC(CC)=CN1c1ccccc1` (stereo unspecified), the Potency result in [1], in experiment [2], in [3], in experiment [4], in experiment [5] and in experiment [7] was “inactive” each time. Besides, the Potency entry in [9], in [10], in experiment [11], in experiment [12], in [14] and in [17] was “inactive” each time. For the same compound, the Potency result in experiment [19] was “inactive”. For the same compound, the Potency is 19.3 µM (active) in [6], 34.4 µM (active) in [8], 43.3 µM (active) in experiment [15] and 13.8 µM (active) in experiment [18]. The compound was called inactive in experiment [13]. In addition, the activity change, positive = activation in experiment [16] is -47.2%.
Turning to `O=C(O)Cc1ccc(-c2ccccc2)cc1`, the Potency entry in [1], in [2], in experiment [3], in experiment [4], in [5] and in experiment [6] was “inactive” each time. The Potency entry in experiment [7], in experiment [8], in experiment [10], in experiment [11], in experiment [12] and in experiment [14] was “inactive” each time. Further, the Potency result in experiment [15], in experiment [17], in experiment [18] and in [19] was “inactive” in each case. In addition, the activity change, positive = activation in experiment [16] was 1.1% [at 42.5 µM].
In the case of `O=C(/C=C/c1ccccc1)OCCCc1ccccc1`, the Potency result in [1], in experiment [3], in experiment [4], in [5], in experiment [6] and in [7] was “inactive” throughout. The Potency entry in experiment [8], in experiment [10], in experiment [11], in experiment [12], in experiment [14] and in experiment [15] was “inactive” throughout. Besides, the Potency entry in experiment [17], in experiment [18] and in [19] was “inactive” each time. Besides, the Potency in experiment [2] is 17.8 µM (active). Besides, in experiment [13], the result was inactive.
As for `CCCc1c(OCCCOc2ccc(OCC(=O)O)cc2)ccc(C(C)=O)c1O`, the Potency result in experiment [20], in experiment [1], in experiment [3], in [4], in [7] and in experiment [8] was “inactive” each time. The Potency entry in experiment [9], in experiment [10], in experiment [15], in experiment [17], in [18] and in experiment [19] was “inactive” in each case. Also, the Potency in [14] is 101 µM (active).
As to `Cc1nc2ccccc2s1`, the Potency result in [1], in experiment [2], in [3], in experiment [4], in experiment [5] and in experiment [6] was “inactive” each time. Moreover, the Potency entry in experiment [7], in experiment [9], in [10], in [11], in experiment [12] and in experiment [14] was “inactive” each time. Besides, the Potency result in experiment [15], in experiment [17], in experiment [18] and in experiment [19] was “inactive” each time. In addition, the Potency in [8] is 48.9 µM (active). Besides, in [13], the compound was called inactive.
Consider `CC(=O)Nc1ccccc1C`, for which the Potency entry in experiment [1], in experiment [2], in experiment [3], in [4], in [5] and in experiment [6] was “inactive” in each case. For the same compound, the Potency result in experiment [7], in experiment [8], in experiment [9], in [10], in experiment [11] and in experiment [12] was “inactive” throughout. In addition, the Potency entry in experiment [14], in experiment [15], in experiment [17], in experiment [18] and in experiment [19] was “inactive” each time.
